The values below come from PubChem BioAssay (EPA / NIEHS).

The AC50 is the midpoint of the concentration-response curve, whichever way the signal moves.

Structures are written as SMILES. The source made the active and inactive calls. The calls were made as follows: active = hit-call score of the fitted dose curve at least 0.9, where 1 is the maximum; inactive = score below 0.9.

The assay in a line: ATG_M_61_CIS: Attagene CIS-FACTORIAL HepG2 Assay for M61 Transcription Factor (Internal Marker) (AID 2282937). The following applies: HepG2 Attagene CIS-FACTORIAL M61 internal marker reporter; actives raise or lower the signal. The procedure:
ATG_CIS is a cell-based, multiplexed-readout assay that uses HepG2, a human liver cell line, with measurements taken at 24 hours after chemical dosing in a 24-well plate.ATG_M_61_CIS is one of 52 assay component(s) measured or calculated from the ATG_CIS assay. It is designed to make measurements of mRNA induction, a form of inducible reporter, as detected with fluorescence intensity signals by Reverse transcription polymerase chain reaction (RT-PCR) and Capillary electrophoresis technology.Data from the assay component ATG_M_61_CIS was analyzed into 1 assay endpoint. This assay endpoint, ATG_M_61_CIS, was analyzed with bidirectional fitting relative to DMSO as the negative control and baseline of activity. Using a type of inducible reporter, measures of mRNA for gain or loss-of-signal activity can be used to understand the background control at the transcription factor-level as they relate to the gene . Furthermore, this assay endpoint can be referred to as a secondary readout, because this assay has produced multiple assay endpoints where this one serves a background control function. To generalize the intended target to other relatable targets, this assay endpoint is annotated to the background measurement intended target family, where the subfamily is internal marker.
Human liver HepG2 cells are transiently transfected with multiple reporter transcription units (MRTUs) in 6-well plates using FuGene 6 reagent (Roche; 3 ml FuGene/1 mg DNA). The MRTU constructs are regulated by a cis-regulating element (promoter). […] A major difference between the CIS and TRANS system is that in CIS activities of endogenous TFs are measured, whereas the TRANS assay evaluates changes in activities of exogenous, chimeric NR-Gal4 proteins. […] At the end of 24 hour incubation, total RNA was isolated using TriZol reagent (Invitrogen). The isolated RNA is then reverse-transcribed using oligo(dT) primer and Mo-MLV reverse transcriptase (Invitrogen) with DNAse I (Ambion) treatment for 30 min. The one-tenth of the produced cDNA was amplified by PCR using Taq DNA polymerase (Invitrogen) and two reporter sequence-specific primers. The PCR products were fluorescently labeled by primer extension with 6-arboxyfluorescein (6-FAM) 5'-labeled reporter sequence-specific primer (2 min at 95 C, 20 s at 68 C and 10 min at 72 C) and these products were digested with 5U of HpaI (New England Biolabs) for 2h at 37 C. The fragments were purified using Qiaquick PCR columns (Qiagen), analyzed on an ABI 3130xL genetic analyzer (Applied Biosystems) with peak positions identified by using a set of X-rhodamine (ROX)-labeled MapMarker1000 molecular weight standards (BioVentures). The raw capillary electrophoresis data was processed using Attagraph software (Attagene).
For `C=CCCl`, the call was inactive.
For the molecule `CCNc1nc(NCC)nc(SC)n1`, the call was inactive.
For the molecule `Cc1ccc(OP(=O)(Oc2ccc(C)cc2C)Oc2ccc(C)cc2C)c(C)c1`, the outcome was inactive.
Turning to `Cl[C@H]1OCCO[C@@H]1Cl`, the molecule was classed as inactive.
For `C=CCc1ccccc1O`, the molecule was called inactive.
With `O=[N+]([O-])c1cccc2ccccc12`, the call was inactive.
With `O=C(O)C1(c2ccc3c(c2)OC[C@H](Cc2ccc(-c4ccccc4)cc2)[C@H]3O)CCCC1`, the molecule was classed as inactive.
Still for that read-out and setting: to `[F][Sn]([c]1ccccc1)([c]1ccccc1)[c]1ccccc1` belongs “inactive”; to `NC(=O)CCl`, “inactive”.
On to `O=c1oc2ccccc2c(O)c1C(CC(O)c1ccc(-c2ccc(Br)cc2)cc1)c1ccccc1` (stereo not given), for which the molecule was classed as inactive.
Turning to `O=C(CBr)c1ccc(O)cc1`, the result was inactive.
`Cc1cccc(N=Nc2ccc(N(C)C)cc2)c1`: the molecule was classed as inactive.
`C=CC(F)(C(F)(F)F)C(F)(F)C(F)(F)F` (stereo not given): the call was inactive.
`CCCCCCCCCCBr`: the result was inactive.
Turning to `CCOP(=S)(OCC)SCS(=O)(=O)C(C)(C)C`, the molecule was classed as inactive.
On the same count and under the same terms, to `CN(CCCC(O)c1cccnc1)N=O` (stereo not given) belongs “inactive”; to `CCOP(=O)(OCC)OC(=CCl)c1ccc(Cl)cc1Cl`, “inactive”; to `CCOC(=O)OC1=C(c2cc(C)ccc2C)C(=O)NC12CCC(OC)CC2` (stereo not given), “inactive”.
The same measure, in the same setting: under `CCC[CH2][Sn]([Cl])([Cl])[CH2]CCC` stands “inactive”; under `CCCCC(CC)C(=O)Cl` (stereo not given), “inactive”.
As for `C=CCOC(N)=O`, the call was inactive.
Same read-out and setting: to `CCOC(=O)CC(=O)CCl` belongs “inactive”; to `Nc1ncn[nH]1`, “inactive”; to `CCCCCCCCCCCCCl`, “inactive”.
`ClCc1ccccc1Cl`: the molecule was called inactive.
Regarding `O=CCCl`, the outcome was inactive.
For the molecule `CCCCCCCCCCCCc1cccc(S(=O)(=O)O)c1`, the call was inactive.
As for `CCOP(=O)(OCC)SCCSCC`, the outcome was inactive.
Regarding `O=[N+]([O-])c1c2ccccc2cc2ccccc12`, the call was inactive.
As to `CC(C)CC(C)(c1ccc(O)cc1)c1ccc(O)cc1`, the outcome was inactive.
`CC(C)(C)c1ccc(CCOc2ncnc3ccccc23)cc1`: the call was inactive.
Take `CC(C)O.CC(C)O.OCCN(CCO)CCO.OCCN(CCO)CCO.[Ti]`: the result was inactive.
As for `C=CCOC(F)(C(F)(F)F)C(F)(F)F`, the molecule was called inactive.
The same measure, in the same setting: under `N#Cc1ccccc1N` stands “inactive”; under `O=[N+]([O-])c1ccc(Nc2ccccc2)cc1`, “inactive”.
On to `O=C1c2ccccc2C(=O)C1C(=O)C(c1ccccc1)c1ccc(Cl)cc1` (stereo not given), for which the AC50 was 88.4 µM (active).
Consider `CCCCOC(C)=O`, for which the outcome was inactive.
In the case of `ClCCN1CCOCC1`, the molecule was classed as inactive.
Still for that read-out and setting: under `O=C(O)COc1ccc(Cl)cc1` stands “inactive”; under `CN(C)c1ccc(N=O)cc1`, “inactive”.
